# Screens deposited in PubChem BioAssay by several laboratories.
# Mtb hypoxia inh – reduces hypoxia-regulated biosensor signal in M. tuberculosis; M. tuberculosis hypoxia-regulated fluorescent reporter, fluorescence; fluorescence inhibition, % (no concentration beside the values); 300,000 compounds, 0.1% hits; AID 1159583; in the data active = fluorescence inhibition mostly above about 23%, no sharp cut-off; inactive = mostly below about 17%
# FBA Mtb inh – Mtb fructose-bisphosphate aldolase inhibition. P9WQA3. inhibition, % at 1 µM. AID 588726. 360,000 compounds, 2.3% hits. purified M. tuberculosis FBA, fluorescence read-out; in the data active = inhibition above about 27%;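 also: 0% = vehicle and 100% = reference inhibitor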
# Target sequence (P9WQA3 whole entry, looked up): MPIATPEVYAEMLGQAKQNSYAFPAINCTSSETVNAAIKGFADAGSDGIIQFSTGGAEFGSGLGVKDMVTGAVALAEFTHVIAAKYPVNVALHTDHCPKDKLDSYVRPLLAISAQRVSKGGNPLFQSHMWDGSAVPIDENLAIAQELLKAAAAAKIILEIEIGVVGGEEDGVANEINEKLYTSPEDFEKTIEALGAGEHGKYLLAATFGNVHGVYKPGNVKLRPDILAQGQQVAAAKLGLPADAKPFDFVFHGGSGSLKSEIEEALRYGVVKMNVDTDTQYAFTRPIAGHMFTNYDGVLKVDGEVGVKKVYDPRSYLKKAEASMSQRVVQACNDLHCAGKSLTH
# GDH-TPI counter – inhibits GDH-TPI coupling enzymes, artifact for Mtb FBA screen | inhibition, % at 4.8 µM | GDH-TPI coupled enzyme counterscreen, NADH absorbance | 360,000 compounds, 1.2% hits; in the data active = inhibition above about 30%;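 also: 0% = DMSO wells and 100% = wells lacking the enzyme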
# FadD28 FP inh – blocks FadD28 binding to the bisubstrate probe; inhibition, % at 12.5 µM; fluorescence polarization; AID 588549; 360,000 compounds, 0.22% hits; in the data active = inhibition above about 8.5%, passing the limit was not always enough
# BioA inh – blocks M. tuberculosis BioA enzyme activity; purified M. tuberculosis BioA enzyme, plate reader; inhibition, % at 9.99 µM; 360,000 compounds, 0.096% hits; AID 602481; in the data active = inhibition above about 40%
# Starred values were filed as active, the others as inactive; . = no result given; + = active, no number. Compounds with a hit are over-represented: about 2.9% of the library has one in this group of screens.
SMILES,Mtb hypoxia inh,FBA Mtb inh,GDH-TPI counter,FadD28 FP inh,BioA inh
CN(C)CCCN(C(=O)/C=C/c1cccs1)c1nc2ccc(F)cc2s1,12,-2,48*,-4,-2
O=c1c(-c2nnc(SCc3ccc(Cl)cc3)o2)cccn1Cc1ccccc1,0,176*,23,-5,1
COC(=O)C1=COC(OC2OC(CO)C(O)C(O)C2O)C2C(C)OC(O)CC12 (stereo not given),1,.,.,.,.
Clc1ccc(-c2cccc3nccn23)c(Cl)c1,.,15,6,-3,3
CCOC(=O)C1CCN(C=Nc2cc(C)on2)CC1,1,+,8,-2,2
CCOC(C)=Nn1c2nc3ccccc3nc2c2c(=O)n(C3CCCC3)c(C)nc21,-7,.,.,.,.
CCc1cc2c3c(c(=O)oc2cc1OC(C)C(=O)O)CCCC3 (stereo not given),-11,159*,16,-7,2
Cc1ccc(C(=O)Nc2cc(=O)n(C)c(=O)n2C)o1,-4,-3,33*,-1,-7
COc1cccc(/C=C2\SC(=O)N(CCC(=O)N3CCCCC3CCO)C2=O)c1 (stereo not given),2,-1,31*,-1,0
O=[N+]([O-])c1nn(-c2cccc(Cl)c2)n(O)c1=NCc1cccnc1,57*,-2,9,-2,.
Cn1c(=NN=Cc2ccccc2OCCO)sc2ccccc21,.,3,32*,-3,-1
CCc1noc(C)c1C(=O)NNC(=O)COc1ccc(C)cc1,-6,0,6,20*,.
CN1CC=C2C(C#N)=C(N)C(C#N)(C#N)[C@H](c3ccoc3)[C@H]2C1,.,61*,9,0,.
Cc1cc(NC(=O)c2sc3ccccc3c2O)no1,6,+,9,0,2
CCOC(=O)c1[nH]c2ccc(OC)cc2c1NC(=O)c1ccc(OC)c(OC)c1,-5,0,3,-1,.
CNc1cncc(-c2cccc(C(=O)NC3CC3)c2)n1,.,+,23,-1,-1
O=C(O)c1cccc(NC(=S)NN=Cc2cccc(O)c2)c1,0,.,.,.,.
CSc1nc(SCC(=O)NC(c2ccccc2)c2ccccc2)c2c3c(sc2n1)CN(C)CC3,-2,14,13,-3,0
O=C1CC(c2ccc(O)cc2)Oc2cc(O)cc(O)c21 (stereo not given),3,-1,27,-4,1
Cc1noc(C)c1NC(=O)N1C[C@@H](O)COC[C@@H]2O[C@H](CC(=O)N3CCc4ccccc4C3)CC[C@H]21,.,.,.,.,-1
Cc1cc(C(=O)Nc2cccc3c2O[C@@H](CN(C)S(=O)(=O)c2cn(C)cn2)[C@H](C)CN([C@H](C)CO)C3=O)n(C)n1,.,.,.,.,0
CCOC(=O)N1CCC(NC(=S)Nc2ccc3nc(N4CCN(C)CC4)cc(C)c3c2)CC1,-5,9,11,-4,-1
COc1cc2cc(CN(Cc3cccnc3)C(=O)Nc3ccccc3)c(=O)[nH]c2cc1OC,-1,10,-3,-9,.
O=C(C[C@H]1C[C@@H]2c3cc(NC(=O)C4CCOCC4)ccc3O[C@@H]2[C@H](CO)O1)NCc1ccncc1,.,.,.,.,-2
COc1ccc(/C=N/NC(=O)c2nc(-c3ccccc3)cc(-c3ccccc3)n2)cc1,.,1,32*,-4,0
SMILES,Mtb hypoxia inh,FBA Mtb inh,GDH-TPI counter,FadD28 FP inh,BioA inh
N#Cc1c(SCC(=O)Nc2nc3ccc(Br)cc3s2)sc2c(O)cc(=O)[nH]c12,.,5,24,0,-2
COC(=O)C1=C(c2cc3ccccc3s2)CC2CCC1N2C(=O)NCCO (stereo not given),18,.,.,.,.
Cc1cccc(C2=NN(c3ccccc3)[C@@H](C(=O)N3CCOC3=O)[C@@H]2c2ccc(F)cc2)c1,-2,21,0,1,-3
COc1cc(-c2cc(C(=O)Nc3ccncc3)c3ccccc3n2)cc(OC)c1OC,22*,-4,5,-4,0
COc1cc(NC(=O)/C=C/c2ccccc2)c(C(=O)O)cc1OC,10,-7,44*,-2,0
Cc1cc(OCC(=O)NCCN2CCOCC2)cc(C)c1Cl,-1,0,2,-2,-2
O=C(/C=C\c1ccco1)Nc1nc(-c2ccc3ccccc3c2)cs1,-5,2,36*,-1,.
Cc1c(-c2cccc(NC(=O)c3ccco3)c2)nc2ncccn12,10,+,29,-5,.
COc1ccc(/C=N/Nc2ncc(C(F)(F)F)cc2Cl)cc1OC,.,6,41*,3,.
O=C(N[C@@H]1CC[C@H](CC(=O)N2CCCCC2)O[C@@H]1CO)c1ccc2c(c1)OCO2,.,.,.,.,-3
CCCCc1cc(=O)oc2cc(C)cc(OCC(=O)Nc3cccnc3)c12,-1,19,11,-3,0
C[C@H]1CN([C@@H](C)CO)S(=O)(=O)c2ccc(C3=CCCC3)cc2O[C@H]1CN(C)C(=O)c1ccncc1,.,.,.,.,5
COC(=O)c1ccccc1NC(=O)N1CCN(c2ccc(F)cc2)CC1,17,0,-3,-1,7
C[C@@H]1CN([C@H](C)CO)C(=O)c2cc(-c3cncnc3)cnc2O[C@@H]1CN(C)C(=O)c1ccccc1F,.,.,.,.,-4
CC(/C=N/NC(=O)c1ccncc1)=C\c1ccccc1,.,-2,45*,-2,-1
CCS(=O)(=O)Nc1ccc(C2=NN(C(=O)c3ccco3)C(c3ccc(Cl)o3)C2)cc1 (stereo not given),4,5,50*,-1,6
O=C1OCCN1C(=O)[C@H]1[C@H](c2ccc(Cl)cc2)C(c2ccccc2)=NN1c1ccccc1,.,22,-10,-6,-1
S=c1[nH]nc(-c2ccccc2)n1/N=C/C=C/c1ccco1,.,-2,33*,-2,.
C[C@@H]1CN([C@H](C)CO)C(=O)c2cc(-c3ccc(C(=O)N(C)C)cc3)cnc2O[C@H]1CN(C)Cc1ccc(C(=O)O)cc1,.,.,.,.,-1
CC(CC(=O)Nc1ccc2c(c1)c(=O)n(C)n2Cc1ccc(Cl)cc1)C(F)(F)F (stereo not given),.,143*,11,0,0
COc1ccc(-c2ccc(OC)cc2)cc1,.,3,10,-3,-1
CCCCn1c(N)c(C(=O)OCC2CCCO2)c2nc3ccccc3nc21 (stereo not given),-8,+,18,-9,6
COc1ccccc1-c1cnc2c(c1)C(=O)N([C@@H](C)CO)C[C@@H](C)[C@H](CN(C)Cc1ccc(F)cc1)O2,.,.,.,.,-2
CC(C)NC(=O)Nc1ccc2c(c1)C(=O)N([C@@H](C)CO)C[C@H](C)[C@@H](CN(C)C(=O)Nc1ccc(F)cc1)O2,.,.,.,.,-1
COc1cc(/C=N/NC(=O)C(=O)/C=C2\NC3(CCCC3)Cc3ccccc32)ccc1O,.,-8,12,-5,.
COc1ccc(CCNC(=O)c2cc(-c3ccccn3)nc3ccccc23)cc1,30*,-2,2,-5,0
COCCCNC(=S)N/N=C/c1ccc(O)cc1,.,-1,70*,1,0
Nc1nc(=S)c2ncn(C3CCCCC3)c2[nH]1,9,5,31*,.,-1
CC(=O)Oc1ccc(/C=C(\NC(=O)c2cccc(Br)c2)C(=O)Nc2ccc(C(=O)O)cc2)cc1,2,-1,32*,-4,0
